Here are results for seven compounds from PubChem BioAssay.

Records with an inconclusive call do not appear. Active and inactive are the calls of the source. Unless noted, how the calls were made is not given here.

Assay [1] can be described thus: yeast TOR pathway RPL19A-GFP modulators, primary screen, cell-based, S. cerevisiae, multiplex flow cytometry (AID 1862; in the data active means percent of DMSO control GFP below about 86%;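 further: lower values mimic rapamycin by blocking the RPL19A rise seen in DMSO cells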). Conditions: S. cerevisiae RPL19A-GFP strain, flow cytometry fluorescence, 3 h; at 10 µM; stronger effect = lower value. In general terms: A flow cytometer gives signals particle by particle.
Assay [2] can be described thus: modulators of CIT2-GFP expression in yeast, primary screen, S. cerevisiae, GFP fusion, multiplex flow cytometry (AID 1870;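 active means percent response above a set limit, the screen-wide mean plus 3 SD, cut at about 130% in these data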;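 further: barcoded CIT2-GFP strain pooled with four other GFP strains with rapamycin as positive control; median GFP fluorescence per well over plate mean of DMSO wells so 100% = DMSO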). The conditions noted are these: 3 h, at 10 µM, stronger effect = higher value.
Assay [3] is described as follows: modulators of LAP4-GFP expression in yeast, primary screen, S. cerevisiae, multiplex flow cytometry (AID 1873;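 active means GFP signal, as percent of the solvent control, above the screen mean plus 3 SD, about 149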). Conditions: 3 h, at 10 µM, stronger effect = higher value.
Assay [4] in a line: inhibitors of CD8+ T cell-vesicle binding, pilot screen, LFA-1/ICAM-1 modulator project, MLPCN validation set, flow cytometry (AID 2523;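 active means response below a set limit, under 55% cells CD8-positive and vesicle-bound, and CD8 cells' 90th-percentile brightness under 279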;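 on vesicle binding response: mean PE anti-B7-1 fluorescence of CD8+ cells relative to row control; 100% = QL9-loaded vesicles with DMSO vehicle in the same plate row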). The conditions noted are these: 2C mouse CD8+ T cells, at 7 µM, stronger effect = lower value; double positive events: measured here: CD8+/vesicle+ event percentage.
Assay [5] deals with Integrin beta-1 (Homo sapiens) + Integrin alpha-4 (Homo sapiens) (UniProt P13612+P05556). The assay can be described thus: inhibition of HUTS-21 binding to VLA-4, pilot screen, VLA-4 allosteric modulator project, U937 cells, HUTS-21 mAb, flow cytometry, validation set (AID 2674;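 active means inhibition above 50%, about 3 SD of the validation set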;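 further: antibody binding induced by the VLA-4 ligand LDV present at three times its Kd; 0% = LDV ligand with antibody and no compound and 100% = antibody without LDV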). The conditions noted are these: HUTS-21 LIBS mAb binding, at 6.7 µM, stronger effect = higher value.
Assay [6] in a line: superoxide lowering in aged yeast cells, pilot screen, validation compound set (AID 2706;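 active means superoxide response below 65% of plate, a cut near 3 SD across the whole screen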;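 further: yeast exposed to compound for one week at 30 degrees C before staining; 100% = mean of all compound wells on the same plate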). The conditions noted are these: S. cerevisiae aging, superoxide DHE fluorescence; at 10 µM; stronger effect = lower value.
Assay [7] addresses Beta-adrenergic receptor kinase 1 (Homo sapiens) (UniProt P25098). Briefly: GRK2 binders displacing RNA aptamer, biochemical, validation, human GRK2, bead flow cytometry (AID 488806;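 active means aptamer binding inhibition above 30%, about 3 SD of noise from non-fluorescent compounds; inactive means inhibition at or below 30%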). Conditions: bead-bound GRK2, FAM-aptamer displacement, at 10 µM, stronger effect = higher value.
Assay [8] concerns the target Beta-2 adrenergic receptor (Homo sapiens) (UniProt P07550). Briefly: beta2AR agonists driving receptor internalization, pilot screen, cell-based, FAP fluorogen, flow cytometry, validation set (AID 504459;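 active means percent response above 42, roughly 3 SD of non-fluorescent test compounds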;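 further: agonist-driven loss of surface beta2AR via internalization measured by FAP dye flow cytometry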). Conditions: Am2.2-beta2AR cells, FAP surface receptor flow cytometry; at 10 µM; stronger effect = higher value.
In assay [9] the target is AP-2 complex subunit beta (Homo sapiens) (UniProt P63010). The assay can be described thus: inhibitors of arrestin peptide binding to AP2, pilot screen, biochemical, validation set, GST-AP2 beads, flow cytometry (AID 504541;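 active means inhibition above 54%, about 3 SD of non-fluorescent compounds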;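 further: AP2 carries R879A mutation and is captured from E. coli lysate; bead-bound FITC arrestin peptide fluorescence measuring arrestin peptide binding to AP2; 0% = DMSO wells and 100% = excess unlabeled arrestin peptide control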). The conditions noted are these: FITC arrestin peptide, at 10 µM, stronger effect = higher value.
A short description of assay [10]: yeast V-ATPase proton transport modulators, S. cerevisiae, pHLuorin, HTS validation (AID 504600; in the data active means response above about 15%;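 further: plate controls were DMSO for no effect and reference compound for full effect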). The conditions noted are these: S. cerevisiae pHLuorin cytosolic pH, at 10 µM, stronger effect = higher value.
Assay [11] relates to anti-desmoglein-3 scFv antibody binding to human DSG3. Briefly: inhibitors of anti-DSG3 scFv binding to DSG3, pilot screen, biochemical, validation compound set, bead-based, flow cytometry (AID 588368;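 active means binding below the plate cutoff, the plate median minus 3 SD, with a reading above zero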;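 further: signal is the median channel fluorescence of bead-bound GFP antibody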). Conditions: Protein G beads, DSG3-Fc, scFv-GFP binding, at 10 µM, stronger effect = lower value.
Assay [12] concerns Botulinum neurotoxin type F light chain protease (Clostridium botulinum). Briefly: Botulinum neurotoxin type F light chain protease inhibition, multiplex microsphere flow cytometry, validation set (AID 588459). Conditions: multiplex microsphere protease substrate cleavage assay, at 10 µM, stronger effect = higher value.
Assay [13] deals with Botulinum neurotoxin type A (Clostridium botulinum) (UniProt P0DPI0). The assay can be described thus: BoNT/A light chain protease inhibitors, biochemical, multiplex microsphere flow cytometry, validation set (AID 588460). Conditions: at 10 µM, stronger effect = higher value.
Assay [14] concerns the target Lethal factor (Bacillus anthracis) (UniProt P15917). The assay can be described thus: Lethal factor protease inhibitors, Bacillus anthracis, multiplex microsphere cleavage assay, validation set (AID 588461). Conditions: flow cytometry, at 10 µM, stronger effect = higher value.
A short description of assay [15]: inhibitors of fungal efflux pumps CDR1, CDR2, MDR1, pilot screen, validation compound set, multiplex, phenotypic (AID 588506;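 active means efflux inhibition above 0.42, the validation set average plus 4 SD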;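 further: Nile Red retained in cells so higher fluorescence means more efflux inhibition; 0 = negative control wells and 1 = enniatin B 25 µM full block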). The conditions noted are these: S. cerevisiae pump-expressing triplex, Nile Red efflux flow cytometry; at 10 µM; stronger effect = higher value.
In assay [16] the target is ATP-binding cassette sub-family B member 6 (Homo sapiens) (UniProt Q9NP58). The assay can be described thus: ABCB6 transporter inhibitors, pilot screen, K562-ABCB6 cells, flow cytometry, validation set (AID 588550;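 active means inhibition above the screen-wide mean plus 3 SD, about 51%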;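 further: 0% = DMSO wells and 100% = benzethonium chloride 70 µM positive control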). The conditions noted are these: K562-ABCB6 porphyrin accumulation, 1 h, at 10 µM, stronger effect = higher value.
Assay [17] can be described thus: promoters of myeloid differentiation in arrested cells, primary screen, cell-based, GFP/MAC1 double positive, flow cytometry, validation set (AID 588685;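 active means differentiation response of at least 50%, scaled between solvent and reference control, from cells with both markers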;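 further: compound exposure lasts four days before antibody staining and flow analysis; 0% = DMSO wells and 100% = 5 µM fulvestrant positive control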). The conditions noted are these: ER-HoxA9 marrow cells, stronger effect = higher value.
Assay [18] in a line: RPL19A-GFP modulators, yeast TOR pathway, confirmation, cell-based, S. cerevisiae, flow cytometry, cherry picks, mother/daughter gates (AID 2270;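 active means GFP response below 50% of the DMSO control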). The conditions noted are these: S. cerevisiae RPL19A-GFP strain, 3 h, at 10 µM, stronger effect = lower value, 100 = same GFP as DMSO wells.
Assay [19] can be described thus: LAP4-GFP expression modulators in yeast, confirmation, cell-based, cherry picks, flow cytometry, mother/daughter gates (AID 2271;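 active means GFP response above 150% of the DMSO control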;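 further: ratio of sample to DMSO plate mean so 100% equals DMSO level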). Conditions: S. cerevisiae LAP4-GFP strain, 3 h, at 10 µM, stronger effect = higher value.
The nature of assay [20]: modulators of CIT2-GFP expression in yeast, confirmation, S. cerevisiae, GFP fusion, cherry picks, mother/daughter gates (AID 2274;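 active means GFP response above 150% of the DMSO level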). The conditions noted are these: S. cerevisiae CIT2-GFP strain, flow cytometry, 3 h, at 10 µM, stronger effect = higher value.
[21] abbreviates: measured here: daughter cell gate.
Setting [22] is: measured here: mother cell gate.
The mark [23] stands for this setting: measured here: daughter cell gate response.
Setting [24] is: measured here: mother cell gate response.

Integrin beta-1 (Homo sapiens) + Integrin alpha-4 (Homo sapiens), sequence (P05556 whole entry, looked up): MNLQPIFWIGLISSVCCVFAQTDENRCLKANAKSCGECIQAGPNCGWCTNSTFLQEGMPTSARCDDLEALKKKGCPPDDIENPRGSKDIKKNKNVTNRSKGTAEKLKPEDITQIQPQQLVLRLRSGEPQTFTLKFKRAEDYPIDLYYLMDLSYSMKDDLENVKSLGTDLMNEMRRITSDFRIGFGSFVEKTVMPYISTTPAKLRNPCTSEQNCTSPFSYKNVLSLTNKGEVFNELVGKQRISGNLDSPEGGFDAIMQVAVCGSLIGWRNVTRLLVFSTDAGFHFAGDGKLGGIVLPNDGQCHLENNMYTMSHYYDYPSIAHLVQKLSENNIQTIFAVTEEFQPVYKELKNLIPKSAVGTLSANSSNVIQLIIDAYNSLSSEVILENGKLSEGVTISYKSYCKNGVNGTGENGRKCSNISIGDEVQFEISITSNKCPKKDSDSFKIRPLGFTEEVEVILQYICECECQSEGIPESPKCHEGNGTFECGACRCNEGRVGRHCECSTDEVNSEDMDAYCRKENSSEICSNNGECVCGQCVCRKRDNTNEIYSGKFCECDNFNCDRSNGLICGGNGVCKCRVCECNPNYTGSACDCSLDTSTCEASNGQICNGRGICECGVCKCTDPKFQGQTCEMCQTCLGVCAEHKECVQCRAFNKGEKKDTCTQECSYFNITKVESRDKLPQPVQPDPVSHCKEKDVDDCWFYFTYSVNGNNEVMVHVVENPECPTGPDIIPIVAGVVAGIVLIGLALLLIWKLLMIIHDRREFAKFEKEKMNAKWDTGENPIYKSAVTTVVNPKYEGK
Integrin beta-1 (Homo sapiens) + Integrin alpha-4 (Homo sapiens), sequence (P13612 whole entry, looked up): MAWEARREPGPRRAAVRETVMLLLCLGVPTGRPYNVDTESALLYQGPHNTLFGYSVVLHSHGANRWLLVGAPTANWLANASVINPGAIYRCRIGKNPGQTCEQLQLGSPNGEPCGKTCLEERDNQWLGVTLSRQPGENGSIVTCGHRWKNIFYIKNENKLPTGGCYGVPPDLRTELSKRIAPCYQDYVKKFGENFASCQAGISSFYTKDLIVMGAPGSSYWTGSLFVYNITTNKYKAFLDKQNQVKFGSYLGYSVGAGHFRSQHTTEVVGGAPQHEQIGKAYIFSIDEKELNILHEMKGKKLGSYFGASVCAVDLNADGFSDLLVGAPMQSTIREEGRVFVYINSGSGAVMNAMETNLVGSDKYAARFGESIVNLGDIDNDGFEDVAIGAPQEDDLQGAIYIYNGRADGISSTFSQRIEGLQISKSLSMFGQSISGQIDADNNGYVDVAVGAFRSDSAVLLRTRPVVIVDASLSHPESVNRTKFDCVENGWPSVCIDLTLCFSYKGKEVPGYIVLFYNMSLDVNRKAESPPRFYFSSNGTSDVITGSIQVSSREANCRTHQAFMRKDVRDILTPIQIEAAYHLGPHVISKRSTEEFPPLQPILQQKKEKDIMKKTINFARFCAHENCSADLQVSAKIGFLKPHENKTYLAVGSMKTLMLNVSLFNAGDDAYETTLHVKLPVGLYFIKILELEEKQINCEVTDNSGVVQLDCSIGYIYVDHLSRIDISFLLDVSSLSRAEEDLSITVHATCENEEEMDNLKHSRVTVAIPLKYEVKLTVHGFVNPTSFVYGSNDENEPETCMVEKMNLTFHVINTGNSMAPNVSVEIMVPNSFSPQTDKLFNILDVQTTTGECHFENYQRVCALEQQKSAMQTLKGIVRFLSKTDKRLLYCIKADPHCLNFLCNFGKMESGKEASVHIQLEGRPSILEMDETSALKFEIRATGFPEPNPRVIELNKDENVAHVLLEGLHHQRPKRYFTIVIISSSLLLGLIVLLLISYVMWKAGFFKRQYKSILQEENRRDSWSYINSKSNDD
Beta-2 adrenergic receptor (Homo sapiens), sequence (P07550 whole entry, looked up): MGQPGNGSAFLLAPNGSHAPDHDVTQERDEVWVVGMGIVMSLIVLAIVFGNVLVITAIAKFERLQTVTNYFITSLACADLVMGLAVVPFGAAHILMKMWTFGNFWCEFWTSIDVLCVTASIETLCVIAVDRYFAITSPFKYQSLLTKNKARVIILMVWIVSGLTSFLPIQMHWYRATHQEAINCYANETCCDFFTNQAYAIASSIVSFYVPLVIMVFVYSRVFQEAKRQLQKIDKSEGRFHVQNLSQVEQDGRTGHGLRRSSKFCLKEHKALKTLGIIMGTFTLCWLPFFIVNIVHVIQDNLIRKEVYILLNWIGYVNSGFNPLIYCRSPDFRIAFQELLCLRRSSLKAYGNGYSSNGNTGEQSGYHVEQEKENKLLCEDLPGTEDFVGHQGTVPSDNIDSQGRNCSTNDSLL
AP-2 complex subunit beta (Homo sapiens), sequence (P63010 whole entry, looked up, one chain of several): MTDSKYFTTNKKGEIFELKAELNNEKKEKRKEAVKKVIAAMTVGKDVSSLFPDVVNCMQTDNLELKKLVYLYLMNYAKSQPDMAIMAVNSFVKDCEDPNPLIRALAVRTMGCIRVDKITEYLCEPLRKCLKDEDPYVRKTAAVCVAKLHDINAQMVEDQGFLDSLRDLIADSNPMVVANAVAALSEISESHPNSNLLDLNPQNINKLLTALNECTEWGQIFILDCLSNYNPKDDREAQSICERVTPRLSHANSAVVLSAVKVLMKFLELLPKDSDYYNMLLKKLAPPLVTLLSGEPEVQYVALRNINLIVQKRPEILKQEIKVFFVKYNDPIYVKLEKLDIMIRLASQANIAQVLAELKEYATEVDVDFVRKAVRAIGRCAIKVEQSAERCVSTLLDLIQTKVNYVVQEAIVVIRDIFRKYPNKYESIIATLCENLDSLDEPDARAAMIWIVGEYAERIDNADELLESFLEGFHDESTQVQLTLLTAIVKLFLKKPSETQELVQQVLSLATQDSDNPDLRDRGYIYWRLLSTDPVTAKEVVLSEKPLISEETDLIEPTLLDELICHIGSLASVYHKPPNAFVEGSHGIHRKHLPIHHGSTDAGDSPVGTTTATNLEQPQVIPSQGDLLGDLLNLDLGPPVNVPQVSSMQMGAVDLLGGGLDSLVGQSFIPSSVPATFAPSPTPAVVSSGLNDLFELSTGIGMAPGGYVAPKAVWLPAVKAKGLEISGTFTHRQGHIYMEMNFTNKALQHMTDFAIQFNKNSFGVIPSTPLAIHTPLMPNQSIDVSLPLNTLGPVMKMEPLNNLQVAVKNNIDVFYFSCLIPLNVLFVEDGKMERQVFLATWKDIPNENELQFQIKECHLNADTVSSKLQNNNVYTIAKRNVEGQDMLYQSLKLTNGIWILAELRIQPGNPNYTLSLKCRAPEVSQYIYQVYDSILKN
Botulinum neurotoxin type A (Clostridium botulinum), sequence (P0DPI0 whole entry, looked up): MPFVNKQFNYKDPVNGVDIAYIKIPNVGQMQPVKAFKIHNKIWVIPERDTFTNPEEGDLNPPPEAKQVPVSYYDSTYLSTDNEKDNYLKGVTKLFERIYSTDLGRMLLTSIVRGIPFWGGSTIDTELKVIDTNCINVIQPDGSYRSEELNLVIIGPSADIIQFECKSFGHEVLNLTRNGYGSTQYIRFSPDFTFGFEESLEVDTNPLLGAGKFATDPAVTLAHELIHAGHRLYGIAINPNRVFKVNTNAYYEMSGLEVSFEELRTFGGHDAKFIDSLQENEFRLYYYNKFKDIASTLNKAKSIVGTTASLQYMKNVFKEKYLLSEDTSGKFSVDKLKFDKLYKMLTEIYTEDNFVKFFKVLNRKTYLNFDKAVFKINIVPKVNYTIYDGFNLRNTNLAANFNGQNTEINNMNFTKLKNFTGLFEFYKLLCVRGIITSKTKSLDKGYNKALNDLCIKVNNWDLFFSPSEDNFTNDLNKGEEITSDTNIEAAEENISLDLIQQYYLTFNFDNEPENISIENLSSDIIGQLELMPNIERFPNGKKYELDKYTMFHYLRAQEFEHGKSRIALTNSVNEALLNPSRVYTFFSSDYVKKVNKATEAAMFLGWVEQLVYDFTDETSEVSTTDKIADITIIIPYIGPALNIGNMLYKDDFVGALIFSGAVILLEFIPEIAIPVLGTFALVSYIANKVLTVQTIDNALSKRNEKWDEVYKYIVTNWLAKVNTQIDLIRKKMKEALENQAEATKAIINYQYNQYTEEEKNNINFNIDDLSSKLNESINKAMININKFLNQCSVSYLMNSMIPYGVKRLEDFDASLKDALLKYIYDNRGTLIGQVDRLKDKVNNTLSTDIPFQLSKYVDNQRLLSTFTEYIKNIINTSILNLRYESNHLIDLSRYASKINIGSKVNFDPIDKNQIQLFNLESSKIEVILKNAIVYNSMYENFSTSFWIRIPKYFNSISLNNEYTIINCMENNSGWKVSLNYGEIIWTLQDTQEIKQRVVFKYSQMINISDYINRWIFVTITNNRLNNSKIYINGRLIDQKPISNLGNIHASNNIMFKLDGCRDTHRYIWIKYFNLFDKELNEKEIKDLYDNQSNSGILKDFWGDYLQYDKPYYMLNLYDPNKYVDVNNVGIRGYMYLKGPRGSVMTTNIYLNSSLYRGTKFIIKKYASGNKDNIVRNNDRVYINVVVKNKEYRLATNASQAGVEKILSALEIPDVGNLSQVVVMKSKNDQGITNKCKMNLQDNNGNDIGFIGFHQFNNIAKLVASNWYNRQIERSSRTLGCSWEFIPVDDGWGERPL

As usually defined, the inhibition is the change of the read-out against control, counted positive when it falls. `CCN1CC2(COC(=O)c3ccccc3N)CCC(OC)C34C5CC6C(OC)CC(O)(C5C6OC)C(O)(C(OC)C23)C14` (stereo not given): the percent of DMSO control GFP in [1] is 91.1% (inactive). Further, the percent response of DMSO control in [2] was 96.6% (inactive). Besides, in assay [3], the GFP response vs DMSO is 86.4% (inactive). Also, the double positive events in assay [4] came to 68.8%. For the same compound, in assay [4], the vesicle binding response is 247% (inactive). Besides, the inhibition was 5.49% (inactive) in assay [5]; 4.65% (inactive) in assay [9]; 1.9% (inactive) in assay [12]; 0.1% (inactive) in assay [13]; -9.8% (inactive) in assay [14]; 8% (inactive) in assay [16]. For the same compound, the superoxide response (% of plate) in [6] is 99.8% (inactive). Further, the aptamer binding inhibition in [7] was 2% (inactive). Also, the response is -0.45% (inactive) in assay [8] and 5.45% (inactive) in assay [10]. Moreover, in assay [11], the binding (% of control) is 101% (inactive). In assay [15], the efflux inhibition (fraction of control) is -0.42 (inactive). Also, in assay [17], the differentiation response is 9.83% (inactive).
For the compound `CN1C(=O)C(=Cc2ccc(SC3CCCCC3)o2)C(=O)N(C)C1=O`, the GFP response vs DMSO is 95.8% (inactive) in [18], 98.3% in assay [18] (setting [21]) and 92.3% in [18] (setting [22]). The results for the GFP response relative to DMSO in assay [19], in assay [19] (setting [23]) and in assay [19] (setting [24]) were 143% (inactive), 134% and 150%, respectively. The GFP response, % of DMSO is 83.5% (inactive) in assay [20], 84.1% in assay [20] (setting [21]) and 77.8% in [20] (setting [22]).
For `O=c1[nH]c(=O)n(Cc2ccc(F)cc2)c(O)c1C=NCCN1CCCCC1`, the GFP response vs DMSO was 96.9% (inactive) in assay [18], 97% in [18] (setting [21]) and 94.8% in assay [18] (setting [22]). The GFP response relative to DMSO in [19] was 95.3% (inactive); in assay [19] (setting [23]), 94.4%; in assay [19] (setting [24]) it was 94.4%. For the same compound, the GFP response, % of DMSO in assay [20] was 95.8% (inactive); in assay [20] (setting [21]), 97.6%; in [20] (setting [22]), 94.9%.
For the compound `O=C1NC(=O)N(CCc2ccc(F)cc2)C(=O)/C1=C/c1ccco1`, the results for the GFP response vs DMSO in assay [18], in [18] (setting [21]) and in [18] (setting [22]) were 98% (inactive), 99.4% and 97%, respectively. In addition, the GFP response relative to DMSO in [19] is 104% (inactive); in [19] (setting [23]), 106%; in [19] (setting [24]), 104%. The figures for the GFP response, % of DMSO in assay [20], in assay [20] (setting [21]) and in [20] (setting [22]) were 98.4% (inactive), 100% and 93.7%, respectively.
As to `CC12CN3CC(C)(CN(C1)C3c1cccnc1)C2=O` (stereo not given), in assay [1], the percent of DMSO control GFP is 95.2% (inactive). Also, the percent response of DMSO control in [2] is 97.9% (inactive). The GFP response vs DMSO in assay [3] is 81.4% (inactive). The double positive events in assay [4] was 58%. In assay [4], the vesicle binding response is 174% (inactive). Also, the inhibition is 8.4% (inactive) in assay [5]; -8.61% (inactive) in [9]; -1.6% (inactive) in assay [12]; 0.6% (inactive) in [13]; 9.9% (inactive) in assay [14]; 7% (inactive) in [16]. Further, the superoxide response (% of plate) in [6] is 108% (inactive). The aptamer binding inhibition in assay [7] was 4% (inactive). Besides, the response in assay [8] is 1.06% (inactive); in assay [10], 0.14% (inactive). For the same compound, the binding (% of control) in [11] was 95.4% (inactive). In assay [15], the efflux inhibition (fraction of control) was 0.3 (inactive). Besides, the differentiation response in assay [17] was -3.28% (inactive).
In the case of `C=CC1CN2CCC1CC2[C@@H](OC(=O)c1ccc(OC)cc1)c1ccnc2ccccc12` (stereo not given in full), in assay [1], the percent of DMSO control GFP is 96.1% (inactive). For the same compound, in assay [2], the percent response of DMSO control is 107% (inactive). In addition, the GFP response vs DMSO in assay [3] was 74.8% (inactive). The same compound came in with a double positive events in assay [4] of 59.2%. Further, the vesicle binding response in [4] is 222% (inactive). Moreover, the inhibition in [5] is 4.52% (inactive); in [9], -4.1% (inactive); in assay [12], 2.8% (inactive); in assay [13], 0.4% (inactive); in assay [14] it was -2% (inactive); in assay [16], 5% (inactive). Besides, the superoxide response (% of plate) in [6] was 105% (inactive). Besides, in assay [7], the aptamer binding inhibition was -2% (inactive). The response in assay [8] was 1.66% (inactive); in assay [10], -0.74% (inactive). For the same compound, in assay [11], the binding (% of control) was 109% (inactive). Besides, the efflux inhibition (fraction of control) in assay [15] is 0.01 (inactive). Also, the differentiation response in assay [17] is -8.19% (inactive).
With `O=C1NC(=S)NC(=O)C1=Cc1ccc2c(c1)CCN2CCCCl`, the figures for the GFP response vs DMSO in assay [18], in assay [18] (setting [21]) and in assay [18] (setting [22]) were 98.4% (inactive), 87.8% and 86%, respectively. For the same compound, the GFP response relative to DMSO in assay [19] is 163% (active); in assay [19] (setting [23]), 110%; in assay [19] (setting [24]), 184%. In addition, the GFP response, % of DMSO was 85.7% (inactive) in assay [20], 90.2% in [20] (setting [21]) and 76% in assay [20] (setting [22]).
